Source: PubChem BioAssay (Tox21)
Where “and” joins values, the source holds several entries; their conditions need not be identical. Equal values may be shown once. Inconclusive results are not listed. A call without a number means that no potency is given here. More than one record can exist for a structure, and the calls need not agree. Calls of active or inactive are those of the source. Unless noted, the call rests on the fitted dose curve.

Assays:
[1] = qHTS assay to identify small molecule agonists of the vitamin D receptor (VDR) signaling pathway - cell viability counter screen (AID 743224; active means well fitted curve in the direction sought with a large enough effect in the repeat runs; an effect the other way counts as inactive or inconclusive; further: nearly all actives have a fitted effect of over 50% in size; further: potency means the concentration at half of the fitted maximal effect)
Method in brief: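 VDR-bla cells, 4 h after plating, exposed to compounds for 16 h at 37C; viability then read in the same wells as CellTiter-Glo luminescence after 30 min at room temperature, following the bla FRET read.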

[2] = qHTS assay to identify small molecule agonists of the NFkB signaling pathway - cell viability counter screen (AID 1159515); further: nearly all actives have a fitted effect of over 55% in size; further: potency means the concentration at half of the fitted maximal effect
Method in brief: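 NFkB-bla ME-180 cells, 2,000/well, plated overnight at 37 C; compound added for 5 hr at 37 C. Viability read in the same wells as the bla reporter, by CellTiter-Glo luminescence after 30 min at room temperature.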

[3] = qHTS assay to identify small molecule agonists of the endoplasmic reticulum stress response signaling pathway (AID 1159516; active means well fitted activation curve with a large enough effect in the signal ratio in the repeat runs, not every such curve was filed as active; the % refers to the signal ratio)
Method in brief: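 CellSensor ESRE-bla HeLa cells, 1,500 per well, plated overnight, then exposed to compounds for 5 hr at 37 C. Beta-lactamase reporter read with LiveBLAzer B/G FRET substrate after 2 hr at room temperature, 405 nm excitation, 460 and 530 nm emission.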

[4] = qHTS assay to identify small molecule agonists of the endoplasmic reticulum stress response signaling pathway - cell viability counter screen (AID 1159517); further: nearly all actives have a fitted effect of over 50% in size; further: potency means the concentration at half of the fitted maximal effect
Method in brief: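 ESRE-bla HeLa cells, 1,500 per well, seeded overnight then treated with compounds for 5 hr at 37 C. After the beta-lactamase read, viability in the same wells is measured by CellTiter-Glo luminescence after 30 min at room temperature.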

[5] = qHTS assay to identify small molecule antagonists of the retinoid-related orphan receptor gamma (ROR-gamma) signaling pathway - cell viability counter screen (AID 1159520; active means well fitted curve in the direction sought with a large enough effect in the repeat runs; an effect the other way counts as inactive or inconclusive; further: nearly all actives have a fitted effect of over 50% in size)
Method in brief: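 Tet-on ROR gamma CHO cells were given compounds for 2 hr, then doxycycline hyclate at 1 uM final, and incubated 16 hr at 37 C. Viability was measured as ATP content by CellTiter-Glo luminescence.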

[6] = target: Nuclear receptor ROR-gamma (Homo sapiens) (UniProt P51449); experiment: qHTS assay to identify small molecule antagonists of the retinoid-related orphan receptor gamma (ROR-gamma) signaling pathway (AID 1159521; active means well fitted curve in the direction sought with a large enough effect in the repeat runs; an effect the other way counts as inactive or inconclusive; further: nearly all actives have a fitted effect of over 50% in size; further: potency means the concentration at half of the fitted maximal effect)
Method in brief: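 Antagonist read-out: drop in luminescence (ONE-Glo) from an RORE-LUC reporter in CHO cells with doxycycline-inducible ROR-gamma; 2 hr compound pretreatment, 1 uM doxycycline, 16 hr incubation at 37 C.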

[7] = qHTS assay to identify small molecule agonists of the AP-1 signaling pathway - cell viability counter screen (AID 1159525); further: nearly all actives have a fitted effect of over 55% in size; further: potency means the concentration at half of the fitted maximal effect
Method in brief: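 AP-1-bla ME-180 cells in Opti-MEM with 0.5% dialyzed FBS, compound exposure 5 h at 37 C in 15-point titration. Viability read in the same wells as ATP content by CellTiter-Glo luminescence, normalised to tetra-n-octylammonium bromide and DMSO controls.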

[8] = qHTS assay to identify small molecule agonists of the AP-1 signaling pathway (AID 1159526)
[9] = target: Retinoic acid receptor RXR-alpha (Homo sapiens) (UniProt P19793); experiment: qHTS assay to identify small molecule agonists of the RXR signaling pathway (AID 1159527); further: nearly all actives have a fitted effect of over 35% in size; further: potency means the concentration at half of the fitted maximal effect
Retinoic acid receptor RXR-alpha (Homo sapiens), sequence (P19793 whole entry, looked up): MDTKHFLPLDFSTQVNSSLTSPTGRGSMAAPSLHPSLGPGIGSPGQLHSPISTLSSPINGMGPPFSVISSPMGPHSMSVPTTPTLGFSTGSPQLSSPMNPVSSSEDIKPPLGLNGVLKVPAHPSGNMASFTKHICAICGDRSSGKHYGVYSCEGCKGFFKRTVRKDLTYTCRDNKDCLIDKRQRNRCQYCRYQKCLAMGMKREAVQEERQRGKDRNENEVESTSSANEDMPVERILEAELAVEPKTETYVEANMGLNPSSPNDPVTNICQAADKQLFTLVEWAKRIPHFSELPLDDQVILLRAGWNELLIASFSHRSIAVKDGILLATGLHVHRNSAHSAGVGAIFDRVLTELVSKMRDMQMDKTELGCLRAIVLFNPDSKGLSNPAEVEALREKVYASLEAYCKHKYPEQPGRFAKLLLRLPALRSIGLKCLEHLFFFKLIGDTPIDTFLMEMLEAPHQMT
Method in brief: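 Agonist-mode beta-lactamase reporter assay: HEK 293T RXR-alpha-UAS-bla cells treated 16 hr at 37 C with compounds, 9-cis retinoic acid as positive control. LiveBLAzer FRET substrate, 405 nm excitation, 460/530 nm emission.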

[10] = qHTS assay to identify small molecule antagonists of the vitamin D receptor (VDR) signaling pathway - cell viability counter screen (AID 743225; active means well fitted curve in the direction sought with a large enough effect in the repeat runs; an effect the other way counts as inactive or inconclusive; further: nearly all actives have a fitted effect of over 50% in size; further: potency means the concentration at half of the fitted maximal effect)
Method in brief: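 Cytotoxicity counter screen read by CellTiter-Glo luminescence (30 min, room temperature) in the same wells as the VDR-bla antagonist readout. HEK 293T VDR-UAS-bla cells had 16 h at 37C with compound and 3 nM (final) 1-alpha,25-dihydroxyvitamin D3, then 2 h with FRET substrate.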

Row | SMILES | Potency [1] | Potency [2] | Potency [3] | Potency [4] | Potency [5] | Potency [6] | Potency [7] | Potency [8] | Potency [9] | Potency [10]
1 | C=C[C@@]1(C)CC(=O)[C@]2(O)[C@@]3(C)[C@@H](O)CCC(C)(C)[C@@H]3[C@H](O)[C@H](OC(C)=O)[C@@]2(C)O1 | inactive | 24.5 µM (active) and 21.3 µM (active) | inactive | 21.9 µM (active) and 21.3 µM (active) | inactive | 54.5 µM (active) | 21.9 µM (active) and 21.3 µM (active) | inactive | 12.3 µM (active) | –
2 | O=C(O)COCCN1CCN(C(c2ccccc2)c2ccc(Cl)cc2)CC1 (stereo unspecified) | inactive | inactive | inactive | inactive | inactive | inactive | inactive | inactive | inactive | inactive
3 | COC(=O)c1ccc(C)cc1 | inactive | inactive | inactive | inactive | inactive | inactive | inactive | inactive | inactive | inactive
4 | CC(=O)[C@@]1(O)CC[C@H]2[C@@H]3C[C@H](C)C4=CC(=O)C=C[C@]4(C)[C@@]3(F)[C@@H](O)C[C@@]21C | inactive | inactive | inactive | inactive | inactive | – | inactive | inactive | inactive | inactive
5 | CC(=O)Oc1ccc(C(c2ccc(OC(C)=O)cc2)c2ccccn2)cc1 | inactive | 546 nM (active) and 1.07 µM (active) | inactive | – | inactive | inactive | 109 nM (active) and 952 nM (active) | – | inactive | inactive
6 | C[C@]12CC[C@@H]3c4ccc(O)cc4CC[C@H]3[C@@H]1CC[C@H]2O | inactive | inactive | inactive | inactive | inactive | 17.5 µM (active) | inactive | – | – | inactive
7 | NCCN | inactive | inactive | inactive | inactive | inactive | – | inactive | inactive | inactive | inactive
8 | Nc1ccc2c(O)cc(S(=O)(=O)O)cc2c1 | inactive | inactive | inactive | inactive | inactive | 9.7 µM (active) and 5.45 µM (active) | inactive | – | inactive | inactive
9 | CN(C)CCCN1c2ccccc2Sc2ccc(Cl)cc21 | 21.9 µM (active) | 54.9 µM (active) and inactive | inactive | inactive | inactive | 34.4 µM (active) | inactive | – | – | 24.5 µM (active) and inactive
10 | CC1(C)C(C=C(Cl)Cl)C1C(=O)OCc1cccc(Oc2ccccc2)c1 (stereo unspecified) | inactive | – | inactive | inactive | inactive | 54.1 µM (active) and inactive | inactive | inactive | inactive | inactive
11 | COc1ccc(-c2coc3cc(O)cc(O)c3c2=O)cc1 | inactive | inactive | inactive | inactive | inactive | – | – | – | inactive | inactive
12 | CCCCCC=O | inactive | inactive | inactive | inactive | inactive | – | inactive | inactive | inactive | inactive
13 | C=C[Si](OCCOC)(OCCOC)OCCOC | inactive | inactive | inactive | inactive | inactive | – | inactive | inactive | inactive | inactive
14 | CCOC(=O)C(C)Oc1ccc(Oc2cnc3cc(Cl)ccc3n2)cc1 (stereo unspecified) | inactive | inactive | inactive | inactive | inactive | inactive | inactive | inactive | – | inactive
15 | CCCCCCCCCCCCCO | inactive | inactive | inactive | inactive | inactive | – | inactive | inactive | inactive | inactive
16 | CC[C@]12CCCN3CCc4c(n(c5ccccc45)[C@@](O)(C(=O)OC)C1)[C@@H]32 | inactive | inactive | inactive | inactive | inactive | – | inactive | – | inactive | inactive
17 | CC(C)[N+](C)(CCOC(=O)C1c2ccccc2Oc2ccccc21)C(C)C | inactive | inactive | inactive | inactive | inactive | inactive | inactive | inactive | – | inactive
18 | CC(=O)OC(C)C | inactive | inactive | inactive | – | inactive | inactive | inactive | inactive | inactive | inactive
19 | OCCNCCO | inactive | inactive | inactive | inactive | inactive | – | inactive | inactive | – | inactive
20 | CC(=O)O[C@]1(C(C)=O)CC[C@H]2[C@@H]3C=C(C)C4=CC(=O)CC[C@]4(C)[C@H]3CC[C@@]21C | inactive | inactive | inactive | inactive | inactive | 21.7 µM (active) | inactive | inactive | – | inactive
21 | CC(=O)O[C@]1(C(C)=O)CC[C@H]2[C@@H]3C=C(Cl)C4=CC(=O)CC[C@]4(C)[C@H]3CC[C@@]21C | 43.6 µM (active) and inactive | inactive | inactive | inactive | inactive | – | inactive | – | – | inactive

Row | SMILES | Potency [1] | Potency [2] | Potency [3] | Potency [4] | Potency [5] | Potency [6] | Potency [7] | Potency [8] | Potency [9] | Potency [10]
22 | CCCCCC1C(=O)CCC1CC(=O)OC (stereo unspecified) | inactive | inactive | inactive | inactive | inactive | – | inactive | inactive | inactive | –
23 | CCC(Cc1c(I)cc(I)c(N)c1I)C(=O)O (stereo unspecified) | inactive | inactive | inactive | inactive | inactive | inactive | inactive | – | inactive | inactive
24 | CC1(C)O[C@@H]2C[C@H]3[C@@H]4C[C@H](F)C5=CC(=O)C=C[C@]5(C)[C@@]4(F)[C@@H](O)C[C@]3(C)[C@]2(C(=O)CO)O1 | inactive | inactive | inactive | inactive | inactive | – | inactive | inactive | – | inactive
25 | CC(C)[C@@H]1CC[C@@H](C)CC1=O | inactive | inactive | inactive | inactive | inactive | – | inactive | inactive | inactive | inactive
26 | c1ccc2c(c1)ccc1ncccc12 | inactive | inactive | inactive | inactive | inactive | inactive | inactive | inactive | – | inactive
27 | O=C1CCc2ccccc2O1 | inactive | inactive | inactive | inactive | inactive | – | inactive | inactive | inactive | inactive
28 | CCCCCCCCCCCCO | inactive | inactive | inactive | inactive | inactive | inactive | inactive | inactive | – | inactive
29 | COC(=O)CC(=O)OC | inactive | inactive | inactive | inactive | inactive | – | inactive | inactive | inactive | inactive
30 | Cc1ccc(S(=O)(=O)O)cc1C | inactive | inactive | inactive | inactive | inactive | – | inactive | inactive | inactive and 9.77 µM (active) | inactive
31 | Cc1ccc2c(c1)C(=O)OC2=O | inactive | inactive | inactive | inactive | inactive | – | inactive | inactive | inactive | inactive
32 | C=CCNCC=C | inactive | inactive | inactive | inactive | inactive | – | inactive | inactive | inactive | inactive
33 | CCCOCCO | inactive | inactive | inactive | inactive | inactive | – | inactive | inactive | inactive | inactive
34 | C1CN(SSN2CCOCC2)CCO1 | inactive | inactive | inactive | inactive | – | – | inactive | – | – | inactive
35 | C=CC(C)(O)CCC=C(C)C (stereo unspecified) | inactive | inactive | inactive | inactive | inactive | – | inactive | inactive | – | inactive
36 | CC(=O)[C@H]1CC[C@H]2[C@@H]3CC=C4C[C@@H](O)CC[C@]4(C)[C@H]3CC[C@]12C | inactive | inactive | inactive | inactive | inactive | 13.7 µM (active) | inactive | inactive | – | inactive
37 | Oc1ccc(C(c2ccc(O)cc2)C(Cl)(Cl)Cl)cc1 | – | inactive | inactive | inactive | inactive | – | inactive | inactive | – | –
38 | Oc1c(Cl)ccc(Cl)c1Cl | inactive | inactive | inactive | inactive | inactive | – | inactive | inactive | inactive | inactive
39 | Nc1ccc2c(c1)C(=O)c1ccccc1C2=O | inactive | inactive | inactive | inactive | – | inactive | inactive | inactive | inactive | inactive
40 | Cc1ccc(/C(=C\CN2CCCC2)c2ccccn2)cc1 | inactive | inactive | inactive | inactive | inactive | – | inactive | – | inactive | inactive
41 | ClC/C=C/CCl | inactive | inactive | inactive | inactive | inactive | – | inactive | inactive | inactive | inactive
42 | COc1ccc2nc(N)sc2c1 | inactive | inactive | inactive | inactive | inactive | inactive | inactive | inactive | – | inactive
